Laboratory results: ChEMBL document CHEMBL1157539, “Thousands of chemical starting points for antimalarial lead identification” (Nature, 2010)

tested on: HepG2; experiment: GSK_TCMDC: Percent inhibition of human HepG2 cell line. Test compounds present at 10uM.; format: functional

Row | Structure (SMILES) | Inhibition [%]
1 | COc1ccc(C2CC(c3cccs3)=NN2C(=O)COc2cccc(C(C)=O)c2)cc1OC (stereo unspecified) | 10
2 | NC(=O)c1sc(-n2cnc3ccc(C(=O)NCCN4CCOCC4)cc32)cc1OCc1ccccc1C(F)(F)F.O=CO | 0
3 | Cc1nc(Nc2ccc(F)cc2)nc(N2CCc3ccccc3[C@@H]2C)c1C.Cl | 12
4 | Cc1cc(OCCCN2CCC(NC(=O)c3ccc(Br)cc3)C2)c2ccccc2n1 (stereo unspecified) | 13
5 | O=C(Nc1cccc(-c2nn3ccccc3c2-c2ccnc(Nc3cccc(F)c3)n2)c1)C1CCCCC1 | 44
6 | COc1cc2ncnc(Nc3ccc(OC(F)(F)c4ccccc4)cc3)c2cc1OC.Cl | 14
7 | COc1ccc(/N=C(\N)Nc2ccccc2)nc1Cc1ccccc1 | 17
8 | Cc1cc2c(cc1C(F)(F)F)N(C(=O)Nc1ccc(C(=O)NCCN3CCCC3)cc1)CC2 | 10
9 | N#Cc1cc(N(CCCOc2cccc(OC(F)(F)F)c2)Cc2ccccc2C(F)(F)F)ccc1C(F)(F)F | 2
10 | COc1cccc(-c2cc3c(NCc4ccncc4)nccc3s2)c1 | 0
11 | O=C(Nc1cccc(Cl)c1)c1cc2ccccc2cc1O | 4
12 | COc1cc(Cc2cnc(N)nc2N)ccc1OCc1csc(-c2ccc(Cl)cc2)n1 | 39
13 | CC(C)C(=O)NC(NC(=S)Nc1ccc(Br)cc1)C(Cl)(Cl)Cl (stereo unspecified) | 0
14 | COc1ccc(CNC(=O)Nc2cccc(-c3csc(NC(=N)N)n3)c2)cc1 | 8
15 | O=C(O)C(F)(F)F.Oc1ccc(CNCC2CCN(CC3CCCCC3)CC2)cc1 | 9
16 | N=C1SC(=Cc2cn[nH]c2-c2ccc(F)cc2)C(=O)N1c1nccs1 | 28
17 | COc1ccc2c(c1)C(C)(CCCN(C)C)C(=O)N2C.O=C(O)C(=O)O (stereo unspecified) | 8
18 | CO/N=C(\C)c1ccc2c(c1)CCN(CCC1CCC(NC(=O)c3cccc(-c4noc(C)n4)c3)CC1)CC2.Cl (stereo unspecified) | 42
19 | CNC(=O)c1ccc(/C=C/C(=O)N2CCc3ccc(-c4ccccc4)cc3C2c2cccc(C(F)(F)F)c2)cc1 (stereo unspecified) | 9
20 | C=CCOc1cc(Cc2cnc(N)nc2N)cc(OC)c1OC.Cl | 0
21 | COc1ccc(Cl)cc1N1CCN(CCCNC(=O)c2ccc(-c3nc4c(C)cccc4[nH]3)s2)CC1 | 0
22 | Nc1[nH]c2ccccc2c(=O)c1-c1nc2ccccc2s1 | 16
23 | CN1CCC(N2CCN(C(=O)c3cccc(-c4cccc(-c5nc6ccccc6[nH]5)c4)c3)CC2)CC1 | 10
24 | S=C(Nc1ccc(Cl)cc1)Nc1ccc(Nc2ccccc2)cc1 | 14
25 | CCN(CC)CCCN(C(=O)Nc1cc(F)cc(F)c1)c1nc(-c2ccc(F)cc2)cs1 | 27
26 | CN(C)Cc1ccc(CNC2CCN(Cc3ccccc3Cl)CC2)cc1.O=C(O)C(F)(F)F | 23
